Consider two compounds from PubChem BioAssay (NCATS).

Records with an inconclusive call do not appear. The source made the active and inactive calls. Unless noted, calls come from the whole dose curve; as a rule, active = well fitted curve in the direction sought with a large enough effect; inconclusive = small, poorly fitted or top-dose-only effect, or another doubt; inactive = no such curve, though single readings can be large; an effect the other way counts as inactive or inconclusive. Where only a bound is given, the exact number is not on record here.

Assay [1] addresses Glucocorticoid receptor (Homo sapiens) (UniProt P04150). Briefly: GR-GFP Redistribution (AID 450;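 active = compounds whose dose series gives a full or clear partial fitted curve of increased nuclear translocation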; note: potency is the fitted concentration of half-maximal effect). Conditions: U2OS GR-GFP nuclear translocation, laser cytometry, 2 h.
The target is the same in assay [2]. The assay can be described thus: GR-EFC Redistribution (AID 451; calls by dose curve; note: potency is the fitted concentration of half-maximal effect). Conditions: CHO-K1 GR-EFC translocation, beta-gal luminescence, 2 h. Put shortly:
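CHO-K1 cells stably expressing nuclear-localized β-gal enzyme acceptor and GR fused C-terminally to the enzyme donor fragment; ligand-driven nuclear translocation restores β-gal by complementation. Compounds titrated up to 46 uM final, 2 h at 37 °C; luminescence read.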

Assay [3] has as its target Mitogen-activated protein kinase 10 (Mus musculus) (UniProt Q61831). The assay can be described thus: JNK3 AlphaScreen Assay (AID 530; active = well fitted curve in either direction with a large enough effect, not every such curve was filed as active;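 note: kinase came from lysate of stimulated human HepG2 cells; % is set by controls: 0 for no effect and ±100 for the full control effect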). Conditions: JNK3 lysate, c-Jun phosphorylation; series mostly up to 57.1 µM. In short, it runs like this: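 Phosphorylation of biotinylated GST-cJun(1-79) at Ser73 is measured by AlphaScreen proximity luminescence. Enzyme is JNK3 in HepG2 lysates activated with interleukin-1beta and tumor necrosis factor alpha; ATP is 10 uM final.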

Assay [4] has as its target Cytochrome P450 2D6 (Homo sapiens) (UniProt P10635). The assay can be described thus: qHTS Assay for Inhibitors and Substrates of Cytochrome P450 2D6 (AID 891). Note: potency is the fitted concentration of half-maximal effect; nearly all actives have a fitted effect of over 60% in size. Conditions: recombinant CYP2D6, luciferin-ME EGE luminescence; series mostly up to 57.1 µM. Put shortly:
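Luminescent read-out of luciferin formed by 5 nM human CYP2D6 demethylating 30 uM Luciferin-ME EGE (Km level) over 60 min at room temperature after NADPH regeneration addition. Data normalized to full inhibition by 1.43 uM quinidine.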
On the technique in general: In qHTS, concentration-response curves come from the screen itself.

A short description of assay [5]: qHTS Assay for Lipid Storage Modulators (AID 1519; calls by dose curve; for activity change, negative = inhibition: % is set by controls: 0 for no effect and ±100 for the full control effect). Conditions: Drosophila S3 cells, BODIPY lipid droplet/cell ratio, laser cytometry, cells loaded with oleic acid; for activity change, negative = inhibition: at 57.5 µM (top of the series). Put shortly: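 Cells seeded at 5,000 per well were treated with compounds over a concentration series and loaded with oleic acid (400 uM, as added). Lipid droplet fluorescence (488 nm excitation, 500-530 nm channel) was read by laser-scanning cytometry and normalized to 20 uM Triacsin C.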

The target in assay [6] is Ubiquitin carboxyl-terminal hydrolase 1 (Homo sapiens) (UniProt O94782). The assay can be described thus: Inhibitors of USP1/UAF1: Pilot qHTS (AID 504865).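 Note: rhodamine fluorescence freed from ubiquitin-rhodamine substrate followed over time; top concentration of the series differs between compounds; % is set by controls: 0 for no effect and ±100 for the full control effect; nearly all actives have a fitted effect of over 35% in size.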 Conditions: purified USP1/UAF1, Ub-rhodamine cleavage fluorescence; series mostly up to 114 µM. In short, it runs like this:
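Enzyme-free wells gave the negative control, while test wells held 1nM USP1/UAF1 preincubated with compound for 15 min at room temperature. Ub-Rho at 150nM final started the reaction, and fluorescence at 480/540 nm was recorded kinetically.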

The target in assay [7] is DNA dC->dU-editing enzyme APOBEC-3G (Homo sapiens) (UniProt Q9HC16). Briefly: qHTS for inhibitors of Vif-A3G interactions: Validation (AID 588379). Note: 0% is about no effect. The settings on record: Vif-A3G protein interaction assay; series mostly up to 46.1 µM. In short, it runs like this: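 Yellow fluorescence (Ex 488, Em 500-530) of Vif-coexpressing HeLa A3G-eYFP cells, scanned by Acumen cytometer, reports blocked A3G degradation. Cells plated at 700/well overnight at 37 deg C before compound addition, then a further overnight compound incubation at 37 deg C.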
DNA dC->dU-editing enzyme APOBEC-3G (Homo sapiens), sequence (Q9HC16 whole entry, looked up): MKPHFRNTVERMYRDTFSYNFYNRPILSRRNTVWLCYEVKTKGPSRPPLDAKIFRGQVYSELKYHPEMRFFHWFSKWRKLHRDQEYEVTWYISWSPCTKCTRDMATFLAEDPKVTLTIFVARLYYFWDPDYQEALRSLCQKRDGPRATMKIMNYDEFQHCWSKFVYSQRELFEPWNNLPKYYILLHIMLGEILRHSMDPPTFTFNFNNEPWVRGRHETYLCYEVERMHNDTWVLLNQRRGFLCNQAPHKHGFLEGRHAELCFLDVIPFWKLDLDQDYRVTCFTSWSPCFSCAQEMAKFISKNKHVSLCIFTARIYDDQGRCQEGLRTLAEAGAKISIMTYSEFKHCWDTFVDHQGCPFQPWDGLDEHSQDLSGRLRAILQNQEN

Assay [8] concerns Zika virus NS2B-NS3 protease. Briefly: Primary screen GU AMC qHTS for Zika virus inhibitors (AID 1347154).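 Note: 0% = no-inhibitor control and -100% = no-enzyme control; nearly all actives have a fitted effect of over 70% in size.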 Conditions: Zika NS2B-NS3 unlinked protease, AMC fluorogenic substrate; series mostly up to 54.1 µM. In short, it runs like this: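 Unlinked Zika NS2B hydrophilic domain/NS3 protease domain noncovalent complex (25 nM final) in 10 mM Tris-HCl pH 8.0, 0.01% Tween 20, with AMC peptide substrate. Fluorescence (ex 340, em 450 nm) change over 15 min, room temperature; percent inhibition fitted to 4-parameter Hill equation.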

The target of assay [9] is 3',5'-cyclic-AMP phosphodiesterase 4B (Homo sapiens) (UniProt Q07343). Briefly: qHTS Assay for Inhibitors of PDE-IV (AID 607; active = well fitted activation curve with a large enough effect in the main read-out, with a control signal flat, not every such curve was filed as active; note: % of control where 0% means no effect). Conditions: HEK293 ACTOne CNG channel cells, membrane potential fluorescence; series mostly up to 22.9 µM. Put shortly:
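HEK293 ACTOne cells with CNG channel (1000/well), endogenous PDE4; membrane potential dye, compounds up to 22.9 uM final. Fluorescence Ex 535/Em 590; RO 20-1724 (100 uM final) as reference.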

Where [10] appears, read: measured here: cell count channel max response.
The mark [11] stands for this setting: measured here: lipid channel max response.

Glucocorticoid receptor (Homo sapiens), sequence (P04150 whole entry, looked up): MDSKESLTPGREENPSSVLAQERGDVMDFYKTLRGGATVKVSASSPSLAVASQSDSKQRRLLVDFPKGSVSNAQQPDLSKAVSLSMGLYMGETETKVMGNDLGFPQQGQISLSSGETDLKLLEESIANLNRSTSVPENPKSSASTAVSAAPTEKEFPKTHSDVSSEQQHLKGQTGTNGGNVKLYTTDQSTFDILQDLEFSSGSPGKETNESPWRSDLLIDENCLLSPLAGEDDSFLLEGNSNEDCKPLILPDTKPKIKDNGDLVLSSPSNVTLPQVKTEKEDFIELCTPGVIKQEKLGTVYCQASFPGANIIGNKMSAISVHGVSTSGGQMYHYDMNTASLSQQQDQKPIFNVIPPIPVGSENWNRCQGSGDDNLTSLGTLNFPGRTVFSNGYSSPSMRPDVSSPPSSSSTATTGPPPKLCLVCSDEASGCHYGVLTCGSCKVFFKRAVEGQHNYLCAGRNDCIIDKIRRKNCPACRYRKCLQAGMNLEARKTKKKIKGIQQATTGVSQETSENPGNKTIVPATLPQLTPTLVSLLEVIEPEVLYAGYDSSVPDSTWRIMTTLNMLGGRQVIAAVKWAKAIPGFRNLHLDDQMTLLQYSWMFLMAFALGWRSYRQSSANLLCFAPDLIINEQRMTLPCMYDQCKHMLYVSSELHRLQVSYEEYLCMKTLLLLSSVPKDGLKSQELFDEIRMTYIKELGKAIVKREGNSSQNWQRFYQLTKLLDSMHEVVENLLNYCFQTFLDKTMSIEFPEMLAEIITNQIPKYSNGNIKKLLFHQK
Ubiquitin carboxyl-terminal hydrolase 1 (Homo sapiens), sequence (O94782 whole entry, looked up): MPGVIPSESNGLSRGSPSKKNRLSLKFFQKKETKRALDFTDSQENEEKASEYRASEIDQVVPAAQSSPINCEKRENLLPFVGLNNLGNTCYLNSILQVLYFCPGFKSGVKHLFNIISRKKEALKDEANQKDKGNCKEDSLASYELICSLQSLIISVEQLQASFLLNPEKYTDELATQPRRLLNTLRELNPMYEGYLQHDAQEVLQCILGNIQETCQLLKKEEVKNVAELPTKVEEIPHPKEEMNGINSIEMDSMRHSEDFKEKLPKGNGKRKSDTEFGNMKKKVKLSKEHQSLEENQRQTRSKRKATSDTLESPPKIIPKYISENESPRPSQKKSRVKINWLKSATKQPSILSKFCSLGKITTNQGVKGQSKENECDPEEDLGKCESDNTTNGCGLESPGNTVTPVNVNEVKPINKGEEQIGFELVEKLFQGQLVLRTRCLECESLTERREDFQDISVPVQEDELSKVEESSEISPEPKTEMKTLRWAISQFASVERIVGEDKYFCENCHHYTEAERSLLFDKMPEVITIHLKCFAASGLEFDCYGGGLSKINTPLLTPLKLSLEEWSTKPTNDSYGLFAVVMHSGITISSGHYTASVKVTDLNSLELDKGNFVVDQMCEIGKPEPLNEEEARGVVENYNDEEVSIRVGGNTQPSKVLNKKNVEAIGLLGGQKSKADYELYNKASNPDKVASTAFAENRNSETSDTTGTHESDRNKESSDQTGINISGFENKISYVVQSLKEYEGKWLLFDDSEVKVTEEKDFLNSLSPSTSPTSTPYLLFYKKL
Cytochrome P450 2D6 (Homo sapiens), sequence (P10635 whole entry, looked up): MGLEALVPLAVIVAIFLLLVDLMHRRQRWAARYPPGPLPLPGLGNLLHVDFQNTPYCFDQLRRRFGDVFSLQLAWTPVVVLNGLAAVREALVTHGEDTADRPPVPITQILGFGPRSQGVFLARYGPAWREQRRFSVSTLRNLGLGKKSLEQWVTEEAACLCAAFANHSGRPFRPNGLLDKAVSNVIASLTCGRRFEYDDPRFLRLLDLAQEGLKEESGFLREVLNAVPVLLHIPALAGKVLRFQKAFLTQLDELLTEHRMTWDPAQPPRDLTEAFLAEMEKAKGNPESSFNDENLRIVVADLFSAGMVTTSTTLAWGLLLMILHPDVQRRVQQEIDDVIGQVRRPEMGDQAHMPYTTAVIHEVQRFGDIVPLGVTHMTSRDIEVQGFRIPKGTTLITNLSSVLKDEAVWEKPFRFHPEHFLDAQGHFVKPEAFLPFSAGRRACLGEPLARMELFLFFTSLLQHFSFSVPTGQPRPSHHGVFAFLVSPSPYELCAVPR
3',5'-cyclic-AMP phosphodiesterase 4B (Homo sapiens), sequence (Q07343 whole entry, looked up): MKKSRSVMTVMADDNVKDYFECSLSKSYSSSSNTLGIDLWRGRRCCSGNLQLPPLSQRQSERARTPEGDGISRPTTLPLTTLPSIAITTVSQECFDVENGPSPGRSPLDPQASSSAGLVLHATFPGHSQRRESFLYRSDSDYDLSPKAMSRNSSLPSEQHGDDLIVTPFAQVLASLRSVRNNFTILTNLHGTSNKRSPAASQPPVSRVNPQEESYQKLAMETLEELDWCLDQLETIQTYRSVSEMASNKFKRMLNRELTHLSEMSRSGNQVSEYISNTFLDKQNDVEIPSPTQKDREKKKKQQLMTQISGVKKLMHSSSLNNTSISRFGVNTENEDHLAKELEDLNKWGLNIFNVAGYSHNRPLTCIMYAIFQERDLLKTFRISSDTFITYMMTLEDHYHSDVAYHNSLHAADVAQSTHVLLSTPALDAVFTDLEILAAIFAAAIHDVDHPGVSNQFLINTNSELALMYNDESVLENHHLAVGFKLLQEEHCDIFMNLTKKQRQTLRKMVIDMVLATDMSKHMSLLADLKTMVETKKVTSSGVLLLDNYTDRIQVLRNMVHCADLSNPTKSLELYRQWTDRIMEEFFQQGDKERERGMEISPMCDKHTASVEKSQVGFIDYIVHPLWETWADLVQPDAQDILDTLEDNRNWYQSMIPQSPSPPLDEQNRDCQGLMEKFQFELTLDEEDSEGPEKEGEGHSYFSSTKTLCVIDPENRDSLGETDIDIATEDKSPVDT

With `N[C@@H](Cn1cc(I)c(=O)n(Cc2ccc(C(=O)O)cc2)c1=O)C(=O)O`, the Potency in [1] is > 46 µM (inactive); in [2], > 46 µM (inactive); in [4] it was 2.51 µM (active). Besides, the Potency result in assay [3], in [6], in assay [7] and in assay [8] was “inactive” each time. The activity change, negative = inhibition in [5] was 2.45% (inactive). The results for the max response in assay [5] (setting [10]) and in assay [5] (setting [11]) were 4.58% and 1.43%, respectively.

For `Cc1o[nH]c(=O)c1CC[C@H](N)C(=O)O`, the Potency in [1] and in assay [2] was > 46 µM (inactive) each time. For the same compound, the Potency result in assay [3], in assay [9], in assay [6], in [7] and in [8] was “inactive” each time. Moreover, the activity change, negative = inhibition in [5] is 4.78% (inactive). The max response is -7.36% in [5] (setting [10]) and -2.41% in assay [5] (setting [11]).
